# According to PubChem BioAssay (Tox21):
# Records with an inconclusive call do not appear. Activity calls are given as the source filed them. Calls follow the shape of the dose curve; as a rule, active = well fitted activation curve with a large enough effect in the repeat runs; inconclusive = weak or mixed curves; inactive = flat fitted curve, though single readings scatter.
# Experiment: A CellTox Green Cytotoxicity Assay to monitor cytotoxicity in HEK293 cells - 8 hour (AID 1224884); also: nearly all actives have a fitted effect of over 35% in size
# Settings: CellTox Green fluorescence; series mostly up to 76.8 µM; cytotoxicity increase: at the top concentration
# Description: National Center for Advancing Translational Sciences [NCATS]
# NIH Chemical Genomics Center [NCGC]
# U.S. Environmental Protection Agency [EPA]
# National Institutes of Environmental Health Sciences [NIEHS]
# National Toxicology Program [NTP]
# Cell-based models are critical for drug discovery. Determining the natural cytotoxic effects resulting from test compounds is an essential research activity. A CellTox Green Cytotoxicity Assay to monitor cytotoxicity in real time of continues cell culture during 40 hours of the compound treatment was used to screen Tox21 10K library compounds in Hek293 cells. CellTox Green Cytotoxicity Assay is a nonlytic, homogeneous, biofluorescent method to measure cytotoxicity in cell culture after experimental manipulation. The assay system uses a proprietary asymmetric cyanine dye that is excluded from viable cells but preferentially stains the dead cell's DNA. […] Viable cells produce no appreciable increases in fluorescence. Therefore, the fluorescence signal produced by the binding interaction with dead cell DNA is proportional to cytotoxicity.
# The mixture of Hek293 cell suspension and reagents were dispensed at 600cells/6 ul/well in 1536-well tissue culture treated black solid bottom plates using a Multidrop dispenser. After the assay plates were incubated at a 37 C/5% CO2 incubator for 5 hours, 23 nL of compounds dissolved in DMSO, positive and negative controls was transferred to the assay plate by a pintool work station. The plates were incubated at 37 C for 40 hours. The fluorescence intensity were measured at 0h, 8h, 16h, 24h, 32h and 40h time points using ViewLux plate reader during compound treatment.
# % is scaled to controls: 0 for no effect and ±100 for the full control effect.
row,Structure (SMILES),cytotoxicity increase
1,O=C1c2ccccc2C(=O)c2cc(O)ccc21,-25.7% (inactive)
2,CN1CCN(c2cc3c(nn2)Oc2ccccc2N3C)CC1,-6.06% [at 15.8 µM] (inactive)
3,CC(COc1ccccc1)NN (stereo not given),1.05% [at 35.3 µM] (inactive)
4,CC(C)[C@H]1CC[C@@H](C)CC1=O,0.0485% (inactive)
5,COc1cc(-c2ccc(=O)[nH]n2)ccc1OC(F)F,0.688% [at 35.3 µM] (inactive)
6,CCOC(=O)CCC(=O)OCC,-19.8% (inactive)
7,CN1CCC(=C2c3ccccc3CCc3cccnc32)CC1,3.25% [at 35.3 µM] (inactive)
8,COc1ccccc1OCC1CNC(=O)O1 (stereo not given),-6.03% [at 35.3 µM] (inactive)
9,NC(=O)N[C@@H](CCC(=O)O)C(=O)O,-1.96% [at 35.3 µM] (inactive)
10,C=COC(=O)C(C)(CC)CCC(C)C (stereo not given),-27.7% (inactive)
11,CC(C)C(=O)OC(=O)C(C)C,0.341% (inactive)
12,CC(C#N)(CCC(=O)O)N=NC(C)(C#N)CCC(=O)O (stereo not given),-0.15% (inactive)
13,CC1(C)[C@@H]2CC[C@@]1(C)[C@H](O)C2,-2.01% (inactive)
14,CC(C)CCCO,-6.37% (inactive)
15,c1coc(CNc2ncnc3nc[nH]c23)c1,-2.98% (inactive)
16,CCCc1nn(C)c2c(=O)[nH]c(-c3cc(S(=O)(=O)N4CCN(C)CC4)ccc3OCC)nc12,-10.4% [at 35.3 µM] (inactive)
17,Nc1ccn([C@@H]2O[C@H](CO)[C@@H](O)C2(F)F)c(=O)n1,-9.59% [at 35.3 µM] (inactive)
18,CCC(=O)OCc1ccccc1,-0.905% (inactive)
19,CC(C)(C)OC(=O)c1cccc(N)c1,21.6% (inactive)
20,CC1=CC(=O)[C@H]2C[C@@H]1C2(C)C,1.26% (inactive)

row,Structure (SMILES),cytotoxicity increase
1,CCCCCCCCCCCCCCC(=O)O,-11.6% (inactive)
2,CC(CC=O)CC(C)(C)C (stereo not given),-2.23% (inactive)
3,CN(C)C(=O)Oc1cccc([N+](C)(C)C)c1,-20.7% [at 35.3 µM] (inactive)
4,CCCCCCCCN1CCCC1=O,1.29% (inactive)
5,Clc1cc(Cl)cc(Cl)c1,-2.95% (inactive)
6,C[N+]12CCC(CC1)C(OC(=O)C(O)(c1ccccc1)c1ccccc1)C2 (stereo not given),0.466% [at 35.3 µM] (inactive)
7,CCCCc1ccc2c(n1)[C@@H](c1ccc(OC)cc1C[C@H](C)C(=O)O)[C@H](C(=O)O)[C@H]2c1ccc2c(c1)OCO2,-9.89% (inactive)
8,Nc1ccn([C@@H]2O[C@H](CO)[C@@H](O)C2O)c(=O)n1 (stereo not given in full),15% (inactive)
9,O=C(O)CNC(=O)c1ccccc1,-15.5% [at 35.3 µM] (inactive)
10,COc1cc2c(cc1OC)-c1cc3ccc(OC)c(OC)c3c[n+]1CC2,-4.01% (inactive)
11,[O-][n+]1cccc(CO)c1,0.332% [at 35.3 µM] (inactive)
12,CC1CCC(CO)CC1 (stereo not given),-0.65% (inactive)
13,CC1=NN(c2cc(S(=O)(=O)O)ccc2Cl)C(=O)C1N=Nc1ccccc1 (stereo not given),-2.48% (inactive)
14,CCCc1ncc(C[n+]2ccccc2C)c(N)n1,-4.68% [at 35.3 µM] (inactive)
15,C1CCC2=NCCCN2CC1,-3.56% (inactive)
16,COc1c(N2CCNC(C)C2)c(F)cc2c(=O)c(C(=O)O)cn(C3CC3)c12 (stereo not given),1.21% [at 35.3 µM] (inactive)
17,CC(=O)O[C@@]12CO[C@@H]1C[C@H](O)[C@@]1(C)C(=O)[C@H](O)C3=C(C)[C@@H](OC(=O)[C@H](O)[C@@H](NC(=O)OC(C)(C)C)c4ccccc4)C[C@@](O)([C@@H](OC(=O)c4ccccc4)[C@H]21)C3(C)C,-5.62% [at 35.3 µM] (inactive)
18,NO,1.36% (inactive)
19,CCN1C=CN(C)C1C (stereo not given),-12.5% (inactive)
20,CCCCCCCCCCCCSC,-0.1% (inactive)
